# This is a sample that favours compounds with a hit; in the whole collection about 3.7% have one here.
# BoNT F protease – inhibitors of Botulinum neurotoxin F light chain protease. Multiplex microsphere protease cleavage assay, flow cytometry. inhibition, % at 10 µM. actives 0.22% (n = 360,000). AID 588497; in the data active means inhibition above about 35%, passing the limit was not always enough; inconclusive means no clear call, values can overlap the other calls; further: plate controls were buffer without enzyme for full effect and enzyme alone for no effect
# BoNT-A LC inh2 – BoNT A light chain protease inhibition; multiplex microsphere protease substrate cleavage, flow cytometry; inhibition, % at 10 µM; actives 0.17% (n = 360,000); AID 588499; further: plate controls were buffer without enzyme for full effect and enzyme alone for no effect
# MazF activator – increases E. coli MazEF RNase cleavage of RNA; P0AE70; FAM/BHQ RNA-DNA oligo cleavage fluorescence, 5 h; activation, % at 20 µM; actives 0.32% (n = 350,000); AID 504720; in the data active means activation above about 50%
# Target sequence (P0AE70 whole entry, looked up): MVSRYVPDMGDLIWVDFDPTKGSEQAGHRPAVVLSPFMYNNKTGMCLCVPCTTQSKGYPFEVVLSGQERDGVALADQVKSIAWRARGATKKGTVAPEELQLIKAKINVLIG
# Anthrax LF prot – inhibitors of Bacillus anthracis lethal factor protease | inhibition, % at 10 µM | multiplex microsphere protease cleavage assay, LF | actives 0.12% (n = 360,000) | AID 588501; further: plate controls were buffer without enzyme for full effect and enzyme alone for no effect
# Bead autofluor – compound fluorescence in toxin protease inhibitor counterscreen; compound autofluorescence counterscreen, microsphere flow cytometry; hits give high values; fluorescence intensity (test concentration not listed); actives 3.1% (n = 360,000); in the data active means fluorescence intensity above about 16000; inconclusive means no clear call, values can overlap the other calls
# Starred values were filed as active, the others as inactive; ? = inconclusive; nt = not tested or not shown; + = active, no number; ! = a repeat was not active. Unless noted, no stated cut-off is given here; in the data, active means inhibition above about 30%; inconclusive means no clear call, values can overlap the other calls; inactive means below that.
SMILES,BoNT F protease,BoNT-A LC inh2,MazF activator,Anthrax LF prot,Bead autofluor
CC1CC(=O)C2=C(C1)OC(N)=C(C#N)C2c1coc2ccccc2c1=O (centres undefined),-1.7,0.6,85.1*,-7.2,9395
COC(=O)c1ccc(C2C(C(=O)OCC(C)C)=C(C)N=C3SCCC(=O)N32)cc1 (centres undefined),-1.0,0.0,-3.4,-3.2,22462*
O=C1NC(=S)NC(=O)C1Nc1ccc(Cl)cc1,-4.3,-0.3,-17.6,-5.7,2936
O=c1c2ccccc2c(C=Nc2ccc(O)cc2)c(O)n1Cc1ccccc1,-2.1,-0.5,+,-2.8,4713
Cc1cc(OCC(=O)N2CCc3ccccc3C2)c(C)cc1Br,24.6,-0.8,9.5,-9.0,4066
CCc1nc2ccc(C(=O)Nc3cccc(NS(C)(=O)=O)c3)cn2c1N(C)Cc1nccn1C,-0.5,0.4,nt,0.3,2861
COc1ccc(-c2ccc(/C=C3/C(=N)N4C(C)=CSC4=NC3=O)o2)c([N+](=O)[O-])c1,-3.9,1.9,67.9*,-1.0,2731
Oc1sc(C=Nc2ccccc2)c2ccccc12,-4.2,-0.1,139.8*,-2.1,3857
CCn1c(NCc2ccccn2)nc2c1c(=O)n(C)c(=O)n2C,-0.8,-0.8,0.6,1.2,16824*
CCOC(=O)N1CCN(C(=O)CN(c2cccc(C)c2)S(=O)(=O)c2ccc(C)cc2)CC1,-1.8,0.0,-0.7,-5.8,5574
COc1ccccc1C(=O)Nc1ccc2c(c1)OCCO2,-3.6,0.0,5.4,-0.4,2748
O=C1C(c2ccc(F)cc2)N(C2CCCCC2)C(=O)CN1C1CCCC1 (centres undefined),4.1,0.4,-13.2,0.8,9764
COc1ccc(OC)c(S(=O)(=O)N2CCC(NC(=O)c3ccccc3)CC2)c1,-10.0,-2.5,7.6,-3.8,2962
c1ccc2c(Cn3nnc4ccccc43)cccc2c1,-11.8,-1.1,4.4,-1.3,8209
COc1cccc(-c2nnc3n2N=C(c2cccc(Br)c2)CS3)c1,-5.3,?,-11.5,-0.3,20881*
O=C1CSc2ccccc2N1Cc1ccccc1F,-2.7,-2.1,-4.8,1.5,24057*
O=[N+]([O-])c1ccc(C=CC=Cc2ccccc2)cc1,10.0,19.1,68.0*,16.4,3677
O=C(Nc1ccc(OC(F)F)cc1)Nc1cccc(C(F)(F)F)c1,-4.3,?,3.8,-2.4,20493*
O=C1C2C3CC4C5C3C1C5C1(SCCS1)C42 (centres undefined),0.9,0.1,nt,-2.8,5919
Cc1ccc(NC(=O)NC2CCCCC2)cc1Cl,3.6,5.1,5.6,0.6,21618*
FC(F)Sc1ccc(NC(=S)NC(c2ccccc2)c2ccccc2)cc1,-3.2,1.4,127.1*,-11.5,4735
Cc1c(/C=N/NC(=O)c2cccnc2)c2ccccc2n1Cc1ccccc1,30.0,-8.4,7.8,-5.2,24760*
Cc1ccccc1NC(=S)NC(=O)CCc1ccccc1,-2.6,-0.6,3.1,4.2,19923*
Cc1cccc(NC(=S)N2N=CCC2c2ccccc2)c1 (centres undefined),-4.9,-2.2,-2.2,-0.9,17190*
O=C(CN1C(=O)NC2(CCCC2)C1=O)Nc1cccc(Cl)c1,-5.7,0.9,-18.5,-2.1,5502
SMILES,BoNT F protease,BoNT-A LC inh2,MazF activator,Anthrax LF prot,Bead autofluor
Cn1ccc2c(-c3ccc4c(c3)OCCO4)cc3c(c21)C1CCC3O1 (centres undefined),-3.2,-0.3,nt,-13.6,6129
O=C(O)CCn1c(=O)sc2ccccc21,-1.4,-0.2,1.9,0.1,4244
CCOC(=O)Nc1nc(-c2ccccc2)c(C(=O)c2ccccc2)s1,9.6,0.7,1.3,3.3,3000
COc1ccc(C(=O)NCC(=O)O)cc1,-7.6,-2.2,5.4,-4.3,17003*
Cc1cc(C)cc(NC(=O)CN2CCN(c3ncccn3)CC2)c1,5.1,2.4,-0.9,-0.1,22652*
Cc1sc2cc3c(c(C(=O)c4ccccc4)[n+]2c1C)-c1cccc2cccc-3c12,nt,nt,16.3,nt,nt
O=C(NC1(C(F)(F)F)NC(=O)N(c2ccccc2F)C1=O)c1ccncc1 (centres undefined),-5.5,0.4,4.6,0.4,2295
COc1ccc(C(CNC(=O)CNC(=O)c2ccccc2Cl)N2CCCC2)cc1 (centres undefined),8.9,-3.5,2.0,-4.1,7350
CCn1nc(C)cc1C(=O)NC1CCCc2c1cnn2-c1ccc(C)c(C)c1 (centres undefined),1.4,2.6,1.3,-1.8,5697
Cc1ncsc1C(=O)N1N=C2/C(=C/c3ccc(N4CCOCC4)cc3)CCCC2C1c1ccc(N2CCOCC2)cc1 (centres undefined),-3.8,-2.3,-76.9,-3.7,24267*
COc1ccc(S(=O)(=O)N2CCOCC2)cc1NC(=O)c1ccc(OC(F)F)cc1,nt,nt,1.0,nt,nt
CCCc1cc(=O)oc2cc(OC(C)C(=O)NC3CC(C)(C)NC(C)(C)C3)ccc12 (centres undefined),4.5,0.6,13.3,0.8,5630
COC(=O)N/N=C\c1ccc(-c2cc(Cl)c(Cl)cc2Cl)o1,8.3,0.6,54.9*,-1.6,10447
COC(=O)Cc1c(C)c2ccc(OC(C)C)cc2oc1=O,-2.9,0.3,5.1,0.9,4642
CCN1CCN(C(c2cccs2)C(C)NC(=O)c2ccco2)CC1 (centres undefined),1.8,-0.2,-1.9,0.4,23437*
Cc1cc(C)cc(Oc2nn[nH]n2)c1,-3.8,-0.6,1.5,1.2,24301*
Cc1cccc(CSc2nc3c(c(=O)[nH]2)CCC3)c1,-8.4,0.2,-9.3,-1.6,2569
CC(CCc1ccc(O)cc1)NCc1ccc(Br)cc1 (centres undefined),-32.4,-1.7,-0.3,-1.6,3849
COC(=O)Cn1c2ccc(F)cc2c2nc(C)sc21,-2.8,-0.7,1.9,0.1,22219*
Cc1ccc(C(=O)OCn2ncc(Cl)c(Cl)c2=O)cc1,-4.9,-2.3,3.5,-2.0,17159*
CCOC(=O)N1CCN(C(=O)CCCn2c(=S)[nH]c3ccc(Br)cc3c2=O)CC1,-3.0,?,3.6,-0.5,20951*
COc1ccc(C2C(C(=O)Nc3ccccc3OC)=C(C)Nc3ncnn32)cc1 (centres undefined),-5.2,-1.6,0.3,-10.3,4701
O=C(C1CCCCC1)N1CCC(c2nc3ccccc3[nH]2)CC1,-1.1,0.3,5.2,-3.4,7753
Cc1noc(C)c1C(=O)N1CCC1(C)C(=O)NS(=O)(=O)c1cccc(F)c1 (centres undefined),-10.3,-0.5,nt,-4.2,3770
COc1ccc(CC(=O)NCCc2ccc(S(N)(=O)=O)cc2)cc1,2.9,?,4.0,0.6,19944*
COc1ccc(NC(=O)c2cc([N+](=O)[O-])ccc2N2CCCCC2)cc1,16.5,-0.9,8.9,-2.7,3566
COc1ccc(-c2nnc3sc(-c4ccco4)nn23)cc1OC,-16.0,-0.5,25.2,-6.1,8184

# Source: PubChem (several laboratories)
